Measured values reported in PubChem BioAssay (NCI).
Where “and” joins values, the source holds several entries; their conditions need not be identical. Equal values may be shown once. This is part of a sample that, as a whole, favours compounds with a hit. Of some 79,000 tested, about 15% had one in any assay. Values without a mark were called inactive. Calls of active or inactive are those of the source. Cut-off read from the data, not from the text of the source: active = growth inhibition above about 70%; inactive = the rest.

Experiment: NCI Yeast Anticancer Drug Screen. Data for the mec2-1 strain (AID 157)
Settings: S. cerevisiae mec2-1 strain, at 5.0 µM (retest, dose inferred, filed as 0.5), hits give high values
Outline: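 Growth inhibition is read against vehicle-treated controls after compound exposure of the mec2-1 yeast strain, which is defective in DNA damage repair or cell cycle control.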

Which growth inhibition does the source give for `Cc1cccc(Cc2ccccc2Cl)c1O` here?
The growth inhibition was -1%.

Which growth inhibition does the source give for `OC1CN(Cc2ccccc2)C[C@@H]1O` (some centres not stated) here?
Its growth inhibition is 11%.

For `BrC(c1cccc2ccccc12)c1cccc2ccccc12`, which growth inhibition is on record?
Its growth inhibition is 20%.

With `COc1nc(NC2OC(CO)C(O)C(O)C2O)c(Cl)c(=O)n1C` (configuration not stated) as the compound, how does the growth inhibition read?
The growth inhibition was 3%.

With `O=S(=O)(CC(Cl)c1ccccc1)c1nc2ccccc2s1` (configuration not stated) as the compound, how does the growth inhibition read?
The growth inhibition was 2%.

For `CCCCCCCCCCCCOS(=O)(=O)O`, which growth inhibition is on record?
The growth inhibition was -12%.

With `O=C(NNc1ccnc2cc(Cl)ccc12)/C(=C/c1ccc2c(c1)OCO2)NC(=O)c1ccccc1` as the compound, how does the growth inhibition read?
Its growth inhibition is -18%.

Which growth inhibition does the source give for `O=C(CCN1CCN2c3ccccc3CCC2C1)c1ccc(F)cc1` (configuration not stated) here?
Its growth inhibition is 63% and 22%.

For `CC1C[C@]2(C)C(=O)Nc3ccccc3[C@@H]2Nc2ccccc21` (some centres not stated), which growth inhibition is on record?
Its growth inhibition is 10%.

Which growth inhibition does the source give for `Nc1nc(=S)c2ncn(C3OC(CO)C(O)C3O)c2[nH]1` (configuration not stated) here?
Its growth inhibition is 97% (active).

With `O=C(O)c1c2ccccc2nc2[nH]c(=O)[nH]c(=O)c12` as the compound, how does the growth inhibition read?
The growth inhibition was -2%.

With `N#Cc1c(/N=C/c2ccccc2Cl)sc2c1CCC2` as the compound, how does the growth inhibition read?
Its growth inhibition is -14%.

For `CCC1=C(C)/C(=C/c2[nH]c(C)c(CC)c2C)N=C1C`, which growth inhibition is on record?
Its growth inhibition is 6% and 0%.

With `O=C(O)c1ccccc1C(=O)O` as the compound, how does the growth inhibition read?
The growth inhibition was -3%.

Which growth inhibition does the source give for `Cc1cc(C)nc(NS(=O)(=O)c2ccc(Nc3c4ccccc4nc4c(C(=O)NCCCN(CCO)CCO)cccc34)cc2)n1` here?
The growth inhibition was -13%.

With `CCCCCCCCCCCCCCCCCCOCC(COP(=O)([O-])OCC[N+](C)(C)C)OC` (configuration not stated) as the compound, how does the growth inhibition read?
Its growth inhibition is -4%.

For `S=c1nc[nH]c2[nH]ccc12`, which growth inhibition is on record?
The growth inhibition was 2%.
